Measured values published in PubChem BioAssay AID651663 (NMMLSC, 2012).
Active and inactive are the calls of the source.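 How the source made its calls: active means fitted half-maximal signal drop concentration below 100 µM; inactive means the rest.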

Biological target: ATP-binding cassette sub-family B member 6 (Homo sapiens) (UniProt Q9NP58)
Test: ABCB6 transporter inhibitors, porphyrin accumulation, dose response, flow cytometry, K562-ABCB6 cells, powder set 01 (AID 651663)

ATP-binding cassette sub-family B member 6 (Homo sapiens), sequence (Q9NP58 whole entry, looked up): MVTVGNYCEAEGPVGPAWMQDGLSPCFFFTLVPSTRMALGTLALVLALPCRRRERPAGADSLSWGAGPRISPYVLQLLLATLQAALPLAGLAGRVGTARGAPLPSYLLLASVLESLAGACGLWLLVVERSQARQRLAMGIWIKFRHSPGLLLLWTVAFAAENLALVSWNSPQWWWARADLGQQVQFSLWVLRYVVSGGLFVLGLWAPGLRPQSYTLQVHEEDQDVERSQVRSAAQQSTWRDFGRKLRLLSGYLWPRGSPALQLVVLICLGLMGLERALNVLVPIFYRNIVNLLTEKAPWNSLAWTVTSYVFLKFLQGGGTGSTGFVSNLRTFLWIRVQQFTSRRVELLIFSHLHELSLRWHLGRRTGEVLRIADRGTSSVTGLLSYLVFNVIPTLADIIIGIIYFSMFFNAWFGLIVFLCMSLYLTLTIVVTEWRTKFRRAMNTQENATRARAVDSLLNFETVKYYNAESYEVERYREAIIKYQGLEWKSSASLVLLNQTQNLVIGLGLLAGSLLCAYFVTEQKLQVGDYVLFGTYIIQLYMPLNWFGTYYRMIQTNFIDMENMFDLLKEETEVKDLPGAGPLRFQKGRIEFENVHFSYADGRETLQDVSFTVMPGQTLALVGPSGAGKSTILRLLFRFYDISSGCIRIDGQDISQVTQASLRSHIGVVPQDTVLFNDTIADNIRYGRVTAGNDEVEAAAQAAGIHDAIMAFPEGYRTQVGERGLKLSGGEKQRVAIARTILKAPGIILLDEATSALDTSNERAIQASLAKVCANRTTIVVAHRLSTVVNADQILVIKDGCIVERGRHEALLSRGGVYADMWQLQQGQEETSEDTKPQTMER

Q: How did the outcome turn out when CC(=O)Nc1ccc(NC(=O)c2nc(S(=O)(=O)Cc3cccc(C)c3)ncc2Cl)cc1 was run?
A: The outcome was “inactive”.

Q: How did the outcome turn out when CCOc1ccccc1NC(=O)c1nc(S(=O)(=O)Cc2cccc(C)c2)ncc1Cl was run?
A: The outcome was “inactive”.

Q: With CCc1ccc(NC(=O)c2nc(S(=O)(=O)Cc3ccccc3)ncc2Cl)cc1 as the compound, how does the outcome read?
A: Its outcome is “inactive”.

Q: For CC(=O)Nc1ccc(NC(=O)c2nc(S(=O)(=O)Cc3ccccc3)ncc2Cl)cc1, which outcome is on record?
A: Its outcome is “inactive”.
